The campaign covered roughly 290,000 compounds. About 3,000 (1%) were called active. Cut-off read from the data, not from the text of the source: active = inhibition mostly above about 36% (no sharp cut-off); inactive = mostly below about 34%. Many of the other results were omitted from the sample, so actives are more common in it than they were.

The test in a line: NOD1 signaling inhibitors, primary screen, cell-based, luminescence, uHTS (AID 1578).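 Note: HEK-293T reporter cells stimulated with the NOD1 agonist gamma-tri-DAP.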 Particulars: NOD1-driven NF-kB luciferase reporter cells, at 4 µM, hits give high values.
As to `NC(=O)Nc1ccc(C(=O)OCC(=O)N(Cc2ccccc2)C2CCS(=O)(=O)C2)cc1` (stereo not given), the inhibition is -20.7% (inactive).
Next, `CCCc1cc(C(=O)Nc2cc(C)nn2-c2ccccc2)no1`: 9.1% (inactive).
On to `Cc1nc(N2CCN(c3ccccn3)CC2)c2c(C)c(C(=O)Nc3ccc(F)cc3Cl)sc2n1`, for which the inhibition is 6.8% (inactive).
Under `Cc1cc(C(=O)N2CCCC(CCC(=O)N3CCN(c4ccccn4)CC3)C2)c(C)o1` (stereo not given) stands -25.2% (inactive).
Consider `COc1ccc(/C(C)=N/NC(=O)c2nnn(-c3nonc3N)c2CN(C)c2ccccc2)cc1`, for which the inhibition is -7.2% (inactive).
Under `Cc1cccc(N2CCN(C(=O)CCCn3c(=S)[nH]c4cc5c(cc4c3=O)OCO5)CC2)c1C` stands 2.8% (inactive); under `CCC(=O)Nc1ccc(Cl)c(NC(=O)c2cccc(OC)c2)c1`, -28.2% (inactive).
Next, `COc1ccc2sc3ccccc3c(=O)c2c1OC`: 97.4% (active); `O=C1NC(=S)S/C1=C\c1ccc2ccccc2c1`: 5.2% (inactive).
`Cc1cc2c3c(c1)C(C)(c1ccccc1)CC(C)(C)N3C(=O)C21C(C#N)=C(N)OC2=C1C(=O)CC(C)(C)C2` (stereo not given): the inhibition is 77.1% (active).
Under `Cc1ccc(-n2cc(C(=O)c3ccc(N4CCN(C)CC4)cc3)nn2)cc1Cl` stands -52.8% (inactive); under `CCN(CC)C(=O)Oc1ccc2ccccc2c1Br`, -53.4% (inactive).
With `COc1cc(C(=O)OCC(=O)Nc2cc(C)on2)ccc1OCc1ccccc1Cl`, the inhibition is -69.5% (inactive).
Under `Nc1nc(COc2ccccc2C=O)nc(Nc2ccccc2)n1` stands -7.7% (inactive).
Next, `Cc1ccc(S(=O)(=O)CCC(=O)OCC(=O)c2c[nH]c3ccccc23)cc1`: 17.3% (inactive); `CCOc1cc(C(=O)Nc2ccc3c(c2)OCO3)ccc1OC(F)F`: -17.4% (inactive).
Consider `Cc1ccc(C(=O)N/N=C\c2ccc([N+](=O)[O-])o2)cn1`, for which the inhibition is 13.2% (inactive).
Next, `Cn1nccc1C(=O)N1CCN(c2cccc(C(F)(F)F)c2)CC1`: -2.5% (inactive); `COc1ccc(S(=O)(=O)Nc2cccc(S(=O)(=O)N3CCCCCC3)c2)cc1`: -27% (inactive).
Take `CCC(=O)Nc1ccc(N2CCCCC2)cc1`: the inhibition was 0.2% (inactive).
Take `CCN(C(=O)/C=C/c1ccc(OC)cc1)C1CCCCC1`: the inhibition is -18.8% (inactive).
For `O=C(Cn1ncc(Cl)c(Cl)c1=O)N1CCOCC1`, the inhibition is 6.8% (inactive).
Next, `COc1ccccc1-n1nnnc1S(=O)(=O)Cc1ccc(Cl)cc1`: 102% (inactive).
Consider `COc1ccc(NC(=O)c2ccc(S(=O)(=O)N(C)C)cc2)cc1`, for which the inhibition is -41.1% (inactive).
Under `Cc1ccc(-n2c(-c3ccccc3)c[n+]3c2CCc2ccccc2-3)c(C)c1` stands 66% (active); under `Cc1ccc(C)c(OC(=O)c2cccnc2)c1`, -20.5% (inactive).
Under `CCOC(=O)c1c(CSc2ccc(C)cc2)oc2ccc(O)cc12` stands 30% (inactive); under `Cc1ccccc1N1CCN(C(=O)c2ccccc2NC(=O)C2CC=CCC2C(=O)O)CC1` (stereo not given), -15.8% (inactive).
`Cc1ccc(CNC(=O)c2ccccc2NS(=O)(=O)c2ccc(Cl)nc2)cc1`: the inhibition was 5.6% (inactive).
In the case of `Cc1ccccc1CN1CCN(CC(=O)NCc2ccco2)C1=O`, the inhibition is -14.9% (inactive).
Next, `Cc1ccc(CN2CCNC(=O)C2CC(=O)NCCCn2cccn2)o1` (stereo not given): -26.6% (inactive); `O=C(NCC1CCCO1)c1cc2c([nH]c3ccccc32)c(-c2cccc(Cl)c2)n1` (stereo not given): 73.1% (active).
Under `CCCCCN1C2=NCCN2c2ccccc21` stands -41.3% (inactive); under `CCCN1C(=O)/C(=C/c2c(N3CCNC(=O)C3CC(=O)OC)nc3c(C)cccn3c2=O)SC1=S` (stereo not given), 6.9% (inactive); under `Clc1ccc(NNc2ccnc3cc(Cl)ccc23)cc1`, -35.6% (inactive).
Under `CCN(C(=O)CSc1nncs1)c1c(N)n(Cc2ccccc2)c(=O)[nH]c1=O` stands 4.6% (inactive); under `CC1(C)CC(N2CCCC2)=CC(=[N+]2CCCCC2)C1`, -30.9% (inactive); under `COC(=O)N/N=C/c1c(C)c(C(=O)c2ccc(F)cc2)n2ccccc12`, -3.4% (inactive).
Take `CC(=O)Nc1cc2c(ccc3ccccc32)oc1=O`: the inhibition was -21.7% (inactive).
Under `O=C1NN(c2ccccc2)C(=O)/C1=C\c1cccn1-c1ccc(Cl)c([N+](=O)[O-])c1` stands 86.9% (active); under `CC(=O)c1c(O)ccc2c(-c3ccccc3)cc(=O)oc12`, 13.4% (inactive).
Under `CN1c2cccc3cccc(c23)N(C)C1(C)C` stands 9.4% (inactive).
On to `ON=C1c2cc(OCCN3CCCCC3)ccc2-c2ccc(OCCN3CCCCC3)cc21`, for which the inhibition is 0.3% (inactive).
Next, `O=C(Nc1ccccc1C(=O)Nc1cccnc1)c1ccccc1`: -11.8% (inactive); `Cc1ccc(/C=C2/SC(=S)N(CCCC(=O)Nc3cc([N+](=O)[O-])ccc3O)C2=O)cc1`: 71.1% (active); `Cc1cc(C(=O)CN2C(=O)C(=O)N(Cc3ccccc3)C2=O)c(C)n1CC1COc2ccccc2O1` (stereo not given): 27.8% (inactive).
On to `CCN1C(=O)S/C(=C/c2ccc(Sc3nc4ccccc4[nH]3)o2)C1=O`, for which the inhibition was 38.6% (inactive).
Under `CCOC(=O)N1CCN(C(=O)C2CCC(=O)N2C(C)C)CC1` (stereo not given) stands 3.6% (inactive).
Next, `COc1ccc(-c2csc3ncnc(Cl)c23)cc1`: -16.4% (inactive).
Under `Cc1cc(C(=O)CCl)c(C)n1CC1COc2ccccc2O1` (stereo not given) stands 51.3% (active); under `COc1ccc(/C=C/C(=O)Nc2cc(C)nn2-c2nc3ccccc3[nH]2)cc1`, 17.4% (inactive); under `COc1ccc(/C(O)=C/c2nc3ccccc3n(-c3ccccc3)c2=O)cc1`, -72.6% (inactive).
Regarding `Cc1ccc(S(=O)(=O)N2c3ccccc3OCC2c2ccccc2)cc1` (stereo not given), the inhibition was -19.1% (inactive).
Next, `NC(=O)COC(=O)C1CSC2(c3ccc(F)cc3)CCC(=O)N12` (stereo not given): -7.5% (inactive).
For `Oc1ccccc1CNc1ccc2c(c1)OCCO2`, the inhibition is -47.1% (inactive).
Under `CCc1ccc(NC(=O)CSc2nnc(-c3n[nH]c4ccccc34)n2-c2ccccc2)cc1` stands 6% (inactive); under `COC(=O)C1C2C=CC3(CN(CCc4ccccc4)C(=O)C13)O2` (stereo not given), -14.5% (inactive); under `Cc1nc(SCC(=O)N2CCCc3ccccc32)c2oc3ccccc3c2n1`, -0.3% (inactive).
In the case of `O=C(O)CCCNC(=O)c1cncc(O)c1`, the inhibition is 15.1% (inactive).
As for `Cc1ccc(S(=O)(=O)N[C@@H](Cc2ccccc2)C(=O)CCl)cc1`, the inhibition was 87.7% (active).
As for `CCOC(=O)C1C(=O)NC(c2ccccc2)=NC1c1cccc(Br)c1` (stereo not given), the inhibition is -36.5% (inactive).
Take `CC(C)(C)c1[nH]nc2c1C(c1ccncc1)C(C#N)=C(N)O2` (stereo not given): the inhibition was -8.8% (inactive).
Next, `COc1cc(S(=O)(=O)NCc2ccccc2)ccc1Br`: -7.9% (inactive); `O=C(CCCCCN1C(=O)CCC1=O)NCc1ccccc1`: -1.8% (inactive).
Regarding `NC(=O)COc1cccc(/C=N/NC(=O)c2ccc(-n3cccc3)cc2)c1`, the inhibition was 39.2% (active).

For the origin of these results see PubChem BioAssay AID1578 (Sanford-Burnham Center for Chemical Genomics, 2009).
